Potency and activity, negative = inhibition data for six compounds are collected here from PubChem BioAssay (NCATS).

Inconclusive results are not listed. A number with no mark means an inactive call. Calls of active or inactive are those of the source. The call rests on the fitted dose curve; in most records, active means well fitted curve in the direction sought with a large enough effect; inconclusive means small, poorly fitted or top-dose-only effect, or another doubt; inactive means no such curve, though single readings can be large; an effect the other way counts as inactive or inconclusive.

Assay [1] concerns the target ATP-dependent 6-phosphofructokinase (Trypanosoma brucei brucei) (UniProt O15648). As to the kind of experiment: qHTS Assay to Find Inhibitors of T. brucei phosphofructokinase: hit validation (AID 492961).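 Further: luminescence reports ADP formed as PFK phosphorylates fructose-6-phosphate with ATP; on the % scale 0 is the no-effect control and ±100 the full control effect.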 The gist of the method:
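Reaction: 0.1 M triethanolamine pH 8.0, 5 mM MgCl2, F6P 0.5 mM, ATP 0.1 mM, PFK 1.25 nM, 45 min RT. Read-out: ADP-Glo luminescence. Analysis: concentration-response fits, classed by r2 and efficacy.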
(Quantitative high-throughput screening tests each substance at several concentrations.)

A short description of assay [2]: qHTS profiling for inhibitors of Plasmodium falciparum proliferation (AID 504749). Further: potency means the concentration at half of the fitted maximal effect.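 On activity, negative = inhibition: 0% = DMSO vehicle and full inhibition = artemisinin control.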 On all read-outs here: nearly all actives have a fitted effect of over 60% in size. As to conditions: P. falciparum in erythrocytes, SYBR Green DNA, 72 h; for activity, negative = inhibition: at 28.7 µM (top of the series). The gist of the method: (§1)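 Fluorescence of SYBR Green-bound parasite DNA, read at 485/535 nm, served as the growth measure. Infected erythrocytes were cultured with compound 72 h; artemisinin (0.29 uM) and DMSO wells defined the normalization range.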

A further assay relates to 3D7. Described as above. As to conditions: P. falciparum in erythrocytes, SYBR Green DNA, 72 h; series mostly up to 28.7 µM. Summed up: as §1
Another assay has as its system AA1029. The assay is described as above. The following applies: P. falciparum in erythrocytes, SYBR Green DNA, 72 h; series mostly up to 28.7 µM. Summed up: as §1
In another assay the test system is AS120. The assay is described as above. The following applies: P. falciparum in erythrocytes, SYBR Green DNA, 72 h; series mostly up to 28.7 µM. Summed up: as §1
For another assay, the system named is ATS189. The assay is described as above. As to conditions: P. falciparum in erythrocytes, SYBR Green DNA, 72 h; series mostly up to 28.7 µM. The gist of the method:
as §1

In another assay the test system is C2A. Described as above. The following applies: P. falciparum in erythrocytes, SYBR Green DNA, 72 h; series mostly up to 28.7 µM. Summed up: as §1
The subject of another assay is CP185. The assay is described as above. The following applies: P. falciparum in erythrocytes, SYBR Green DNA, 72 h; series mostly up to 28.7 µM. Summed up:
as §1

The next assay has as its system CP191. The assay is described as above. The following applies: P. falciparum in erythrocytes, SYBR Green DNA, 72 h; series mostly up to 28.7 µM. The gist of the method: as §1
Another assay deals with CP192. The assay is described as above. As to conditions: P. falciparum in erythrocytes, SYBR Green DNA, 72 h; series mostly up to 28.7 µM. Summed up: as §1
Another assay concerns CP194. The description is as above. The following applies: P. falciparum in erythrocytes, SYBR Green DNA, 72 h; series mostly up to 28.7 µM. The gist of the method: as §1
For a further assay, the system named is CP211. The description is as above. The following applies: P. falciparum in erythrocytes, SYBR Green DNA, 72 h; series mostly up to 28.7 µM. Summed up:
as §1

The next assay has as its system CP217. Described as above. As to conditions: P. falciparum in erythrocytes, SYBR Green DNA, 72 h; series mostly up to 28.7 µM. Summed up:
as §1

Another assay has as its system CP237. The assay is described as above. As to conditions: P. falciparum in erythrocytes, SYBR Green DNA, 72 h; series mostly up to 28.7 µM. The gist of the method: as §1
A further assay concerns CP238. The description is as above. As to conditions: P. falciparum in erythrocytes, SYBR Green DNA, 72 h; series mostly up to 28.7 µM. Summed up: as §1
Another assay deals with CP247. Described as above. The following applies: P. falciparum in erythrocytes, SYBR Green DNA, 72 h; series mostly up to 28.7 µM. The gist of the method: as §1
Another assay concerns CP252. The description is as above. The following applies: P. falciparum in erythrocytes, SYBR Green DNA, 72 h; series mostly up to 28.7 µM. Summed up: as §1
The next assay relates to CP286. The assay is described as above. As to conditions: P. falciparum in erythrocytes, SYBR Green DNA, 72 h; series mostly up to 28.7 µM. Summed up:
as §1

The subject of a further assay is Dd2. The assay is described as above. As to conditions: P. falciparum in erythrocytes, SYBR Green DNA, 72 h; series mostly up to 28.7 µM. The gist of the method:
as §1

The test system of another assay is P94_40. The description is as above. As to conditions: P. falciparum in erythrocytes, SYBR Green DNA, 72 h; series mostly up to 28.7 µM. Summed up: as §1

Chain of ATP-dependent 6-phosphofructokinase (Trypanosoma brucei brucei) (O15648 whole entry, looked up): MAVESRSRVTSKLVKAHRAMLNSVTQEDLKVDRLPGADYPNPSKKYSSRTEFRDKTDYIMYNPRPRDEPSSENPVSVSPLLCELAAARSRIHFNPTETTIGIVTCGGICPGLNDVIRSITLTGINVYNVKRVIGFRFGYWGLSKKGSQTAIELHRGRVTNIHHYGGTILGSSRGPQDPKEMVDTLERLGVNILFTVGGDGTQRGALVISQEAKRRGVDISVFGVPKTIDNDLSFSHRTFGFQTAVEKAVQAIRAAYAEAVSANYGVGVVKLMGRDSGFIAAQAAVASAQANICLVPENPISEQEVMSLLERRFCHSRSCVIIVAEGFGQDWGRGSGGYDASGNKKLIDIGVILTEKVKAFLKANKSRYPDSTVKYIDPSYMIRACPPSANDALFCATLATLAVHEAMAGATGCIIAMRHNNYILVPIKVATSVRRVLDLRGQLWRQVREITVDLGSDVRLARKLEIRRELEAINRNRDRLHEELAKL

For `CCCC(=O)O[C@]1(C(=O)COC(C)=O)CC[C@H]2C3C[C@H](F)C4=CC(=O)C=CC4(C)[C@@]3(F)[C@@H](O)CC21C` (stereo partly specified), the Potency entry (in [1]; in the assay with 3D7; in the assay on AA1029; in the assay on AS120; in the assay with ATS189; in the assay on C2A) was “inactive” in each case. Further, the Potency result in the assay on CP185, in the assay with CP191, in the assay on CP192, in the assay on CP194, with CP211 and in the assay with CP217 was “inactive” each time. The Potency entry in the assay with CP237, with CP238, in the assay on CP247, in the assay on CP252, in the assay with CP286 and in the assay with Dd2 was “inactive” each time. The Potency entry in the assay with P94_40 is “inactive”. Also, the activity, negative = inhibition in assay [2] (parasite line A) is -8.4%; in assay [2] (parasite line B), -24.8%.
For `CO/N=C(/C(=O)N[C@@H]1C(=O)N2C(C(=O)O)=C(CSC(=O)c3ccco3)CSC12)c1csc(N)n1` (stereo partly specified), the Potency entry (in assay [1]; in the assay with 3D7; in the assay with AA1029; in the assay on AS120; in the assay with ATS189; with C2A) was “inactive” each time. Moreover, the Potency result with CP185, in the assay on CP191, in the assay with CP192, in the assay on CP194, with CP211 and with CP217 was “inactive” each time. In addition, the Potency result in the assay on CP237, in the assay with CP238, with CP247, in the assay on CP252, with CP286 and with Dd2 was “inactive” in each case. The Potency result in the assay with P94_40 is “inactive”. Further, the activity, negative = inhibition in [2] (parasite line A) is 2.76%; in assay [2] (parasite line B), 0.141%.
In the case of `NCCCCC(N)C(=O)O` (stereo unspecified), the Potency entry (in assay [1]; in the assay with 3D7; with AA1029; in the assay on AS120; with ATS189; with C2A) was “inactive” each time. In addition, the Potency result in the assay with CP185, in the assay on CP191, in the assay on CP192, in the assay on CP194, with CP211 and with CP217 was “inactive” each time. The Potency entry in the assay with CP237, in the assay with CP238, in the assay on CP247, in the assay on CP252, in the assay with CP286 and with Dd2 was “inactive” in each case. The Potency entry with P94_40 is “inactive”. Also, the activity, negative = inhibition in [2] (parasite line A) is -7.93%; in [2] (parasite line B), 13.6%.
Regarding `OCC(CO)NC1C[C@](O)(CO)[C@@H](O)[C@H](O)[C@H]1O` (stereo partly specified), the Potency entry (in assay [1]; with 3D7; in the assay with AA1029; in the assay on AS120; with ATS189; in the assay with C2A) was “inactive” each time. The Potency entry with CP185, in the assay with CP191, in the assay on CP192, with CP194, with CP211 and with CP217 was “inactive” throughout. In addition, the Potency entry in the assay on CP237, with CP238, with CP247, in the assay with CP252, in the assay on CP286 and in the assay on Dd2 was “inactive” throughout. The Potency entry with P94_40 is “inactive”. Besides, the activity, negative = inhibition in assay [2] (parasite line A) was 8.78%; in assay [2] (parasite line B), 9.25%.
As to `CC(=O)N1CC(O)CC1C(=O)O` (stereo unspecified), the Potency entry (in [1]; in the assay on 3D7; in the assay on AA1029; in the assay with AS120; with ATS189; with C2A) was “inactive” each time. In addition, the Potency result in the assay on CP185, in the assay on CP191, in the assay with CP192, with CP194, in the assay with CP211 and with CP217 was “inactive” each time. The Potency result in the assay on CP237, in the assay with CP238, with CP247, in the assay with CP252, with CP286 and with Dd2 was “inactive” each time. Besides, the Potency entry with P94_40 is “inactive”. The activity, negative = inhibition was -10.1% in assay [2] (parasite line A) and -6.82% in [2] (parasite line B).
As to `COC1CC2CCC(C)[C@](O)(O2)C(=O)C(=O)N2CCCCC2C(=O)OC(C(C)CC2CCC(O)C(OC)C2)CC(=O)C(C)/C=C(/C)C(O)C(OC)C(=O)C(C)CC(C)C=CC=C/C=C\1C` (stereo partly specified), in assay [1], the Potency result was “inactive”. Also, the Potency in assay [2] (parasite line A) was 3.55 µM (active); in [2] (parasite line B), 1.41 µM (active); in the assay on 3D7, 2 µM (active); with AA1029, 2.24 µM (active); in the assay on AS120, 1.12 µM (active); with ATS189, 3.16 µM (active). The Potency in the assay on C2A was 4.47 µM (active); in the assay with CP185, 4.47 µM (active); in the assay with CP191, 2.51 µM (active); in the assay on CP192, 4.78 µM (active); with CP194 it was 3.38 µM (active); in the assay with CP211 it was 4.26 µM (active). In addition, the Potency in the assay with CP217 is 3.55 µM (active); with CP237, 2.82 µM (active); in the assay on CP238, 3.16 µM (active); in the assay with CP247 it was 3.16 µM (active); in the assay with CP252, 2.51 µM (active); in the assay on CP286, 4.47 µM (active). Besides, the Potency is 1.58 µM (active) in the assay with Dd2 and 1.41 µM (active) in the assay with P94_40.
